Source: PubChem BioAssay AID1159580 (chemical genetic matrix, 2015)
Values joined by “and” are separate entries in the source; they are usually repeats but may differ in a detail not shown here. Equal values may be shown once. In all, about 5,500 compounds went through this assay and about 2,000 (36%) were called active. About 18% were inconclusive and are not listed. No stated cut-off is given here; in the data, active means normalized growth mostly below about 0.91 (no sharp cut-off); inconclusive means no clear call, values can overlap the other calls; inactive means mostly above about 0.92. The list shows a part of the results.

Assay: chemical genetic growth profiling, strain panel (AID 1159580);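 further: tested at 20 µM; growth read once vehicle control cultures reached saturation at 30 °C; 1 = growth at the plate median or of vehicle wells; lower values mean less growth of the strain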
Settings: S. cerevisiae deletion strains, growth OD

Measured: normalized growth

CCCCCC(C)N (stereo unspecified)
inactive: locus YAL013W, strain DEP1, hits give low values 1.01 | locus YAL021C, strain ccr4, hits give low values 1.02 | locus YAL026C, strain drs2, hits give low values 1.02 | locus YAL030W, strain snc1, hits give low values 1.02 | locus YBL061C, strain skt5, hits give low values 1.03 | locus YBR009C, strain hhf1, hits give low values 1.03 | locus YBR021W, strain FUR4, hits give low values 1.01 | locus YBR023C, strain chs3, hits give low values 1.05 | locus YBR171W, strain sec66, hits give low values 1.04 | locus YBR229C, strain ROT2, hits give low values 1.01 | locus YBR231C, strain swc5, hits give low values 1.04 | locus YBR279W, strain paf1, hits give low values 1.02 | locus YCL011C, strain gbp2, hits give low values 1.02 | locus YCL016C, strain dcc1, hits give low values 1.03 | locus YCL029C, strain bik1, hits give low values 0.994 | locus YCL061C, strain MRC1, hits give low values 1.02 | locus YCL069W, strain vba3, hits give low values 1.03 | locus YCR088W, strain abp1, hits give low values 1.02 | locus YDL005C, strain med2, hits give low values 1.04 | locus YDL035C, strain GPR1, hits give low values 1.02 | locus YDL040C, strain nat1, hits give low values 1.03 | locus YDL074C, strain BRE1, hits give low values 1.02 | locus YDL101C, strain DUN1, hits give low values 1 | locus YDL134C, strain PPH21, hits give low values 1.02 | locus YDL185W, strain tfp1, hits give low values 0.999 | locus YDL192W, strain arf1, hits give low values 0.997 | locus YDR001C, strain nth1, hits give low values 1.02 | locus YDR069C, strain doa4, hits give low values 1.01 | locus YDR101C, strain arx1, hits give low values 0.99 | locus YDR137W, strain rgp1, hits give low values 1.08 | locus YDR150W, strain NUM1, hits give low values 1.02 | locus YDR159W, strain sac3, hits give low values 1.02 | locus YDR162C, strain NBP2, hits give low values 1.01 | locus YDR195W, strain ref2 1.03 | locus YDR297W, strain sur2, hits give low values 1.02 | locus YDR318W, strain mcm21, hits give low values 0.994 | locus YDR334W, strain swr1, hits give low values 1.02 | locus YDR335W, strain msn5, hits give low values 1.03 | locus YDR388W, hits give low values 0.993 | locus YDR392W, strain spt3, hits give low values 0.996 | locus YDR502C, strain sam2, hits give low values 0.993 | locus YEL003W, strain gim4, hits give low values 1.02 | locus YEL037C, strain rad23, hits give low values 1.02 | locus YEL061C, strain CIN8 (second series), hits give low values 1.03 | locus YEL061C, strain CIN8, hits give low values 1.01 | locus YER015W, strain faa2, hits give low values 1.02 | locus YER016W, strain bim1, hits give low values 1.02 | locus YER110C, hits give low values 0.989 | locus YER111C, strain swi4, hits give low values 1.03 | locus YER155C, strain BEM2 (second series), hits give low values 1 | locus YER155C, strain BEM2, hits give low values 1.02 | locus YER167W, strain BCK2, hits give low values 1.01 | locus YFR010W, strain ubp6, hits give low values 1.02 | locus YGL078C, strain dbp3, hits give low values 0.995 | locus YGL086W, strain mad1, hits give low values 1.01 | locus YGL167C, strain pmr1, hits give low values 1.03 | locus YGL173C, strain kem1, hits give low values 1.03 | locus YGL227W, strain vid30, hits give low values 1.02 | locus YGL240W, strain doc1, hits give low values 1.02 | locus YGL248W, strain PDE1, hits give low values 1 | locus YGL253W, strain hxk2, hits give low values 1.03 | locus YGR078C, strain PAC10, hits give low values 0.908 | locus YGR135W, strain pre9, hits give low values 0.996 | locus YGR229C, strain SMI1, hits give low values 1.01 | locus YGR252W, strain gcn5, hits give low values 1.05 | locus YHR027C, strain rpn1, hits give low values 1.02 | locus YHR030C, strain SLT2, hits give low values 1.02 and 1.01 | locus YHR079C, strain IRE1 (second series), hits give low values 0.996 | locus YHR079C, strain IRE1, hits give low values 0.99 | locus YHR094C, strain hxt1, hits give low values 0.998 | locus YHR129C, strain ARP1, hits give low values 1.01 | locus YHR142W, strain chs7, hits give low values 1.04 | locus YHR200W, strain rpn10, hits give low values 0.996 | locus YIL066C, strain RNR3, hits give low values 1.02 | locus YIL073C, strain SPO22, hits give low values 0.987 | locus YIL125W, strain kgd1, hits give low values 1 | locus YIR030C, strain dcg1, hits give low values 0.996 | locus YJL092W, strain hpr5, hits give low values 1.02 | locus YJL095W, strain BCK1 (second series), hits give low values 1.02 | locus YJL095W, strain BCK1, hits give low values 0.999 and 1 | locus YJL115W, strain asf1, hits give low values 1.02 | locus YJL129C, strain trk1, hits give low values 1.05 | locus YJL134W, strain LCB3, hits give low values 1 | locus YJL154C, strain vps35, hits give low values 1.01 | locus YJL164C, strain tpk1, hits give low values 1.02 | locus YJL166W, strain qcr8, hits give low values 1.02 | locus YJL168C, strain set2, hits give low values 0.991 | locus YJL187C, strain SWE1 (second series), hits give low values 1.01 | locus YJL187C, strain SWE1, hits give low values 1.02 | locus YJR043C, strain POL32, hits give low values 0.998 | locus YJR066W, strain TOR1, hits give low values 0.942
